Measurements: PubChem BioAssay AID1571 (National Center for Advancing Translational Sciences (NCATS), 2009)
Records with an inconclusive call do not appear. Activity calls are given as the source filed them. Calls follow the shape of the dose curve; as a rule, active = well fitted curve in the direction sought with a large enough effect; inconclusive = small, poorly fitted or top-dose-only effect, or effect the other way; inactive = flat fitted curve, though single readings scatter.

Test: Total Fluorescence Confirmation Counterscreen for Inhibitors of the Interaction of Thyroid Hormone Receptor and Steroid Receptor Coregulator 2, Fluorescein Fluoroprobe
Conditions: TRbeta/SRC2-fluorescein mix, total fluorescence interference; series mostly up to 92.2 µM; total fluorescence change, positive = fluorescent: at the top concentration
In short: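 Counterscreen flagging optical interferers: compound incubated 5 hr at ambient temperature with 0.6 uM human TRbeta LBD, 20 nM fluorescein-SRC2 peptide and 1 uM T3. Readout is total fluorescence computed as S + 2P; concentration-response % activity reported.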

Structure (SMILES)	total fluorescence change, positive = fluorescent	Potency
CCN(C(=O)C1CCCN(c2ncnc3onc(-c4ccc(F)cc4)c23)C1)c1ccccc1 (stereo unspecified)	-23.9% [at 184 µM] (inactive)	–
CCC(NC(=O)Nc1ccc(O)cc1)(C(F)(F)F)C(F)(F)F	5.98% (inactive)	–
Cc1cc2ccccc2n1CCNC(=O)C(C)Oc1ccccc1 (stereo unspecified)	-0.272% [at 46.3 µM] (inactive)	–
Nc1cc(-c2ccncc2)c[nH]c1=O	–	inactive
CCOc1cc(N2CCOCC2)c(OCC)cc1NC(C)C(=O)N1CCN(CC)CC1 (stereo unspecified)	10.4% [at 11.6 µM] (inactive)	–
CCCCOc1ccc(C(=O)CCN2CCOCC2)cc1	-10.9% (inactive)	–
Cn1c(-c2ccc(=O)[nH]c2)nc2ccccc21	2.71% (inactive)	–
CCCc1nc2c(=O)n(C)c(=O)nc-2n(C)n1	2.84% (inactive)	–
O=C(NNc1cc(N2CCOCC2)nc(N2CCOCC2)n1)c1ccc(Cl)c(Cl)c1	20.8% (inactive)	–
COc1cc(/C=C(\C#N)C(=O)NCC2CCCO2)ccc1OCCC(C)C (stereo unspecified)	-12.5% (inactive)	–
CCOc1cc(C(c2c(C)[nH][nH]c2=O)c2c(C)[nH][nH]c2=O)ccc1OS(=O)(=O)c1ccc(C)cc1	-13.9% (inactive)	–
Cc1cc(C)cc(OCC(=O)NCCc2nc3ccccc3[nH]2)c1	1.64% [at 184 µM] (inactive)	–
CS(=O)(=O)c1ccc(C(=O)OCC(=O)NC(=O)C2CCCCC2)cc1[N+](=O)[O-]	3.5% [at 0.0112 µM] (inactive)	–
CN(C(=S)Nc1cccnc1)c1ccc(O)cc1	-10.3% (inactive)	–
CCCc1cc(=O)[nH]c(=S)[nH]1	-2.07% (inactive)	–
CC(NC(=O)Nc1ccc(O)cc1)(C(F)(F)F)C(F)(F)F	8.06% [at 11.6 µM] (inactive)	–
N#Cc1c(NC(=O)c2ccccc2Cl)n(Cc2ccccc2)c2nc3ccccc3nc12	13% (inactive)	–
COc1cc(NC(C)CCCN)c2ncccc2c1 (stereo unspecified)	-8.62% [at 184 µM] (inactive)	–
CC1=NN(Cc2ccccc2)C(=O)C1	-15.6% (inactive)	–
CN(CCO)c1nc(N)c2c(N)nc3c(c2c1C#N)CC(=O)N3C1CCCC1	13.6% [at 11.6 µM] (inactive)	–
CCOC(=O)c1cnc2nc(NCc3ccc(OC)c(OC)c3)[nH]n2c1=O	22.6% (inactive)	–
